Experimental data taken from PubChem BioAssay AID1159580 (chemical genetic matrix, 2015).
The campaign covered roughly 5,500 compounds. About 2,000 (36%) were called active. Inconclusive results (about 18%) are left out. Rule as the data show it: active = normalized growth mostly below about 0.91 (no sharp cut-off); inconclusive = no clear call, values can overlap the other calls; inactive = mostly above about 0.92. This is one part of the list.

Assay: chemical genetic growth profiling, strain panel (AID 1159580);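 also: tested at 20 µM; growth read once vehicle control cultures reached saturation at 30 °C; 1 = growth at the plate median or of vehicle wells; lower values mean less growth of the strain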
Details: S. cerevisiae deletion strains, growth OD
[1] = locus YAR019C, strain CDC15, active compounds read low
[2] = locus YBL105C, strain PKC1, active compounds read low
[3] = locus YBR135W, strain CKS1, active compounds read low
[4] = locus YBR136W, strain MEC1, active compounds read low
[5] = locus YBR160W, strain CDC28, active compounds read low
[6] = locus YDL017W, strain CDC7, active compounds read low
[7] = locus YDL028C, strain MPS1, active compounds read low
[8] = locus YDL101C, strain DUN1, active compounds read low
[9] = locus YDL108W, strain KIN28, active compounds read low
[10] = locus YDL132W, strain cdc53, active compounds read low
[11] = locus YDL214C, strain PRR2, active compounds read low
[12] = locus YDR052C, strain DBF4, active compounds read low
[13] = locus YDR054C, strain cdc34, active compounds read low
[14] = locus YDR226W, strain ADK1, active compounds read low
[15] = locus YDR477W, strain SNF1, active compounds read low
[16] = locus YER123W, strain YCK3, active compounds read low
[17] = locus YER133W, strain GLC7, active compounds read low
[18] = locus YFL009W, strain cdc4, active compounds read low
[19] = locus YFL029C, strain CAK1, active compounds read low
[20] = locus YFR003C, strain YPI1, active compounds read low
[21] = locus YFR019W, strain FAB1, active compounds read low
[22] = locus YFR028C, strain CDC14, active compounds read low
[23] = locus YGR040W, strain KSS1, active compounds read low
[24] = locus YGR052W, strain FMP48, active compounds read low
[25] = locus YGR092W, strain DBF2, active compounds read low
[26] = locus YHR030C, strain SLT2, active compounds read low
[27] = locus YHR079C, strain IRE1, active compounds read low
[28] = locus YHR082C, strain KSP1, active compounds read low
[29] = locus YHR205W, strain SCH9, active compounds read low
[30] = locus YIL147C, strain SLN1, active compounds read low
[31] = locus YJL095W, strain BCK1, active compounds read low
[32] = locus YJL128C, strain PBS2, active compounds read low
[33] = locus YJL157C, strain FAR1, active compounds read low
[34] = locus YJR016C, strain ILV3, active compounds read low
[35] = locus YJR066W, strain TOR1 (second series), active compounds read low
[36] = locus YJR066W, strain TOR1, active compounds read low
[37] = locus YKL048C, strain ELM1, active compounds read low
[38] = locus YKL067W, strain YNK1, active compounds read low
[39] = locus YKL101W, strain HSL1, active compounds read low
[40] = locus YKL193C, strain SDS22, active compounds read low
[41] = locus YKL203C, strain TOR2, active compounds read low
[42] = locus YLR113W, strain HOG1, active compounds read low
[43] = locus YLR133W, strain CKI1, active compounds read low
[44] = locus YLR403W, strain SFP1, active compounds read low
[45] = locus YML070W, strain DAK1, active compounds read low
[46] = locus YMR001C, strain CDC5, active compounds read low
[47] = locus YMR205C, strain PFK2 (second series), active compounds read low
[48] = locus YMR277W, strain FCP1, active compounds read low
[49] = locus YNL006W, strain LST8, active compounds read low
[50] = locus YNL020C, strain ARK1, active compounds read low
[51] = locus YNL161W, strain CBK1, active compounds read low
[52] = locus YNL183C, strain NPR1, active compounds read low
[53] = locus YNL207W, strain RIO2, active compounds read low
[54] = locus YNL222W, strain SSU72, active compounds read low
[55] = locus YNL307C, strain MCK1 (second series), active compounds read low
[56] = locus YOL078W, strain AVO1, active compounds read low
[57] = locus YOL136C, strain PFK27, active compounds read low
[58] = locus YOR061W, strain CKA2, active compounds read low
[59] = locus YOR119C, strain RIO1, active compounds read low
[60] = locus YOR231W, strain MKK1, active compounds read low
[61] = locus YOR329C, strain SCD5, active compounds read low
[62] = locus YPL031C, strain PHO85, active compounds read low
[63] = locus YPL153C, strain RAD53, active compounds read low
[64] = locus YPL204W, strain HRR25, active compounds read low
[65] = locus YPL209C, strain IPL1, active compounds read low
[66] = locus YPL256C, strain CLN2, active compounds read low
[67] = locus YPR025C, strain CCL1, active compounds read low
[68] = locus YPR106W, strain ISR1, active compounds read low
[69] = locus YPR111W, strain DBF20, active compounds read low
[70] = strain NNK1, active compounds read low
[71] = strain TSCII, active compounds read low

Measured: normalized growth

O=C1OC(Nc2ccccc2SCc2ccccc2Cl)c2ccccc21 (configuration not stated)
active: [42] 0.832
inactive: [1] 0.985 | [2] 0.977 | [3] 0.97 | [4] 0.973 | [5] 0.981 | [6] 0.989 | [7] 0.984 | [8] 0.971 | [9] 0.977 | [10] 0.962 | [11] 0.903 | [12] 0.989 | [13] 0.98 | [14] 0.965 | [15] 0.928 | [16] 0.89 | [17] 0.897 | [18] 0.97 | [19] 0.971 | [20] 0.983 | [21] 0.886 | [22] 0.967 | [23] 0.899 | [24] 0.87 | [25] 0.855 | [26] 0.867 | [27] 0.905 | [28] 0.948 | [29] 0.798 | [30] 0.977 | [31] 0.814 | [32] 0.937 | [33] 0.905 | [34] 0.98 | [35] 0.846 | [36] 0.914 | [37] 0.963 | [38] 0.908 | [39] 0.907 | [40] 0.979 | [41] 0.93 | [43] 0.899 | [44] 0.83 | [45] 0.903 | [46] 0.98 | [47] 0.912 | [48] 0.979 | [49] 0.975 | [50] 0.916 | [51] 0.976 | [52] 0.909 | [53] 0.968 | [54] 0.974 | [55] 0.862 | [56] 0.97 | [57] 0.854 | [58] 0.888 | [59] 0.964 | [60] 0.895 | [61] 0.984 | [62] 0.912 | [63] 0.934 | [64] 0.882 | [65] 0.978 | [66] 0.953 | [67] 0.984 | [68] 0.976 | [69] 0.955 | [70] 0.971 | [71] 0.965

CCC1(c2ccccc2)OC(c2cc(Cl)cc(Cl)c2O)Nc2ccccc21 (configuration not stated)
inactive: [1] 0.96 | [2] 0.964 | [3] 0.965 | [4] 0.968 | [5] 0.964 | [6] 0.965 | [7] 0.966 | [8] 0.986 | [9] 0.968 | [10] 0.963 | [11] 0.705 | [12] 0.976 | [13] 0.954 | [14] 0.97 | [17] 0.734 | [18] 0.962 | [19] 0.967 | [20] 0.958 | [22] 0.963 | [24] 0.651 | [28] 0.689 | [29] 0.639 | [30] 0.964 | [32] 0.93 | [34] 0.962 | [35] 0.633 | [36] 0.572 | [40] 0.971 | [41] 0.751 | [46] 0.971 | [48] 0.968 | [49] 0.969 | [51] 0.962 | [52] 0.646 | [53] 0.96 | [54] 0.956 | [56] 0.967 | [59] 0.753 | [61] 0.962 | [62] 0.685 | [65] 0.954 | [67] 0.96 | [68] 0.954 | [69] 0.957 | [70] 0.963 | [71] 0.966
active: [15] 0.689 | [16] 0.513 | [21] 0.738 | [23] 0.689 | [25] 0.233 | [26] 0.449 | [27] 0.461 | [31] 0.464 | [33] 0.564 | [37] 0.717 | [38] 0.696 | [39] 0.678 | [42] 0.539 | [43] 0.623 | [44] 0.572 | [45] 0.561 | [47] 0.688 | [50] 0.552 | [55] 0.551 | [57] 0.452 | [58] 0.469 | [60] 0.476 | [63] 0.562 | [64] 0.604 | [66] 0.47
